According to PMC9911399, “Two distinct binding modes provide the RNA-binding protein RbFox with extraordinary sequence specificity”:
Changes are numbered by the printed parent chain; changes in the protein carry UniProt numbers. The full ranking holds about 16,000 sequences; the median of “ka relative to ugcaugu” is about 0.096, and the highest 2% start at about 0.35. Shown is part of a subset that was picked to be rich in the highest values.

T1: RBFOX1 RRM RbFoxmut (Fox-RRM*) (Homo sapiens, UniProt Q9NWB1 109-208, R118D;E147R;N151S;E152T)
T1 sequence: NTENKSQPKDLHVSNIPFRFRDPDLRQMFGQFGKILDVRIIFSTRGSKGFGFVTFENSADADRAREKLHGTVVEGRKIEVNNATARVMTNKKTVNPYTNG

B1: UAACCGA (DNA:RNA)
RNA: GGGAGACCGGAAUUCAGAUUGUCCUAACCGAUUAAAUCCCGUCGUAGCCACCA
DNA 1: CAATCTGAATTCCGGTCTCCC
DNA 2: TGGTGGCTACGACGGGATT
B2: UGACGUC (DNA:RNA)
RNA: B1 RNA with A26G, C29G, G30U, A31C
DNA 1: CAATCTGAATTCCGGTCTCCC
DNA 2: TGGTGGCTACGACGGGATT
B3: UGGUAGU (DNA:RNA)
RNA: B1 RNA with A26G, A27G, C28U, C29A, A31U
DNA 1: CAATCTGAATTCCGGTCTCCC
DNA 2: TGGTGGCTACGACGGGATT
B4: UGCCGUU (DNA:RNA)
RNA: B1 RNA with A26G, A27C, C29G, G30U, A31U
DNA 1: CAATCTGAATTCCGGTCTCCC
DNA 2: TGGTGGCTACGACGGGATT
B5: CCAUGGC (DNA:RNA)
RNA: B1 RNA with U25C, A26C, C28U, C29G, A31C
DNA 1: CAATCTGAATTCCGGTCTCCC
DNA 2: TGGTGGCTACGACGGGATT
B6: AUCUUAC (DNA:RNA)
RNA: GGGAGACCGGAAUUCAGAUUGUCCAUCUUACUUAAAUCCCGUCGUAGCCACCA
DNA 1: CAATCTGAATTCCGGTCTCCC
DNA 2: TGGTGGCTACGACGGGATT
B7: UGAUGUG (DNA:RNA)
RNA: B1 RNA with A26G, C28U, C29G, G30U, A31G
DNA 1: CAATCTGAATTCCGGTCTCCC
DNA 2: TGGTGGCTACGACGGGATT
B8: UGAGAUG (DNA:RNA)
RNA: B1 RNA with A26G, C28G, C29A, G30U, A31G
DNA 1: CAATCTGAATTCCGGTCTCCC
DNA 2: TGGTGGCTACGACGGGATT
B9: UGAUGUC (DNA:RNA)
RNA: B6 RNA with A25U, U26G, C27A, U29G, A30U
DNA 1: CAATCTGAATTCCGGTCTCCC
DNA 2: TGGTGGCTACGACGGGATT
B10: AACUUAC (DNA:RNA)
RNA: B6 RNA with U26A
DNA 1: CAATCTGAATTCCGGTCTCCC
DNA 2: TGGTGGCTACGACGGGATT
B11: GGCAUAA (DNA:RNA)
RNA: B6 RNA with A25G, U26G, U28A, C31A
DNA 1: CAATCTGAATTCCGGTCTCCC
DNA 2: TGGTGGCTACGACGGGATT
B12: GCAUUGA (DNA:RNA)
RNA: B1 RNA with U25G, A26C, C28U, C29U
DNA 1: CAATCTGAATTCCGGTCTCCC
DNA 2: TGGTGGCTACGACGGGATT
B13: AUGAGAG (DNA:RNA)
RNA: B6 RNA with C27G, U28A, U29G, C31G
DNA 1: CAATCTGAATTCCGGTCTCCC
DNA 2: TGGTGGCTACGACGGGATT
B14: GCAGGAG (DNA:RNA)
RNA: B6 RNA with A25G, U26C, C27A, U28G, U29G, C31G
DNA 1: CAATCTGAATTCCGGTCTCCC
DNA 2: TGGTGGCTACGACGGGATT
B15: CGCAUGA (DNA:RNA)
RNA: B6 RNA with A25C, U26G, U28A, A30G, C31A
DNA 1: CAATCTGAATTCCGGTCTCCC
DNA 2: TGGTGGCTACGACGGGATT
B16: GGAUGAC (DNA:RNA)
RNA: B6 RNA with A25G, U26G, C27A, U29G
DNA 1: CAATCTGAATTCCGGTCTCCC
DNA 2: TGGTGGCTACGACGGGATT
B17: GCAUGAG (DNA:RNA)
RNA: B6 RNA with A25G, U26C, C27A, U29G, C31G
DNA 1: CAATCTGAATTCCGGTCTCCC
DNA 2: TGGTGGCTACGACGGGATT
B18: GUAUGAC (DNA:RNA)
RNA: B6 RNA with A25G, C27A, U29G
DNA 1: CAATCTGAATTCCGGTCTCCC
DNA 2: TGGTGGCTACGACGGGATT
B19: GGCAUGA (DNA:RNA)
RNA: B6 RNA with A25G, U26G, U28A, A30G, C31A
DNA 1: CAATCTGAATTCCGGTCTCCC
DNA 2: TGGTGGCTACGACGGGATT
B20: GCAUGAC (DNA:RNA)
RNA: B6 RNA with A25G, U26C, C27A, U29G
DNA 1: CAATCTGAATTCCGGTCTCCC
DNA 2: TGGTGGCTACGACGGGATT
B21: GCCAUGA (DNA:RNA)
RNA: B6 RNA with A25G, U26C, U28A, A30G, C31A
DNA 1: CAATCTGAATTCCGGTCTCCC
DNA 2: TGGTGGCTACGACGGGATT
B22: GUCAUGA (DNA:RNA)
RNA: B6 RNA with A25G, U28A, A30G, C31A
DNA 1: CAATCTGAATTCCGGTCTCCC
DNA 2: TGGTGGCTACGACGGGATT
B23: UAACUCA (DNA:RNA)
RNA: B1 RNA with C29U, G30C
DNA 1: CAATCTGAATTCCGGTCTCCC
DNA 2: TGGTGGCTACGACGGGATT
B24: CCUCUGC (DNA:RNA)
RNA: B6 RNA with A25C, U26C, C27U, U28C, A30G
DNA 1: CAATCTGAATTCCGGTCTCCC
DNA 2: TGGTGGCTACGACGGGATT
B25: GACAUAA (DNA:RNA)
RNA: B6 RNA with A25G, U26A, U28A, C31A
DNA 1: CAATCTGAATTCCGGTCTCCC
DNA 2: TGGTGGCTACGACGGGATT
B26: GCAUAGA (DNA:RNA)
RNA: B1 RNA with U25G, A26C, C28U, C29A
DNA 1: CAATCTGAATTCCGGTCTCCC
DNA 2: TGGTGGCTACGACGGGATT
B27: GCAUAAU (DNA:RNA)
RNA: B6 RNA with A25G, U26C, C27A, U29A, C31U
DNA 1: CAATCTGAATTCCGGTCTCCC
DNA 2: TGGTGGCTACGACGGGATT
B28: GCAUGAA (DNA:RNA)
RNA: B6 RNA with A25G, U26C, C27A, U29G, C31A
DNA 1: CAATCTGAATTCCGGTCTCCC
DNA 2: TGGTGGCTACGACGGGATT
B29: GCAUGAU (DNA:RNA)
RNA: B6 RNA with A25G, U26C, C27A, U29G, C31U
DNA 1: CAATCTGAATTCCGGTCTCCC
DNA 2: TGGTGGCTACGACGGGATT
B30: GCAUUUU (DNA:RNA)
RNA: B6 RNA with A25G, U26C, C27A, A30U, C31U
DNA 1: CAATCTGAATTCCGGTCTCCC
DNA 2: TGGTGGCTACGACGGGATT
B31: GCAUAAA (DNA:RNA)
RNA: B6 RNA with A25G, U26C, C27A, U29A, C31A
DNA 1: CAATCTGAATTCCGGTCTCCC
DNA 2: TGGTGGCTACGACGGGATT

These binders were tested against T1, RBFOX1 RRM RbFoxmut (Fox-RRM*) (assay: EMSA; HiTS-Eq, 1 nM pool, 10 min; buffer printed only for the single-RNA assays: 10 mM Tris pH 7.5, 150 mM NaCl, 3.4 mM EDTA, 0.001% NP-40, 30 C). Settings: tags: His6 N-terminal (pET28a); label: 5' 32P.
In short: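 Relative association constants, normalised to the cognate motif, were derived by comparing read counts of each RNA species with those of the control reaction. The RNA sequenced was the free fraction, separated by 8% native PAGE after a 10 min equilibration in 50 µL of 1 nM 5′-radiolabelled RNA (7 randomized nucleotides) with increasing concentrations of purified wild-type or mutant RbFox RRM.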
In the case of B1, the binding signal is reported as 0.0866 KA relative to UGCAUGU. In the case of B2, the binding signal is reported as 0.0923 KA relative to UGCAUGU. B3 was tested, and the binding signal was 0.163 KA relative to UGCAUGU. In the case of B4, the binding signal is reported as 0.113 KA relative to UGCAUGU. With B5 the binding signal was 0.0829 KA relative to UGCAUGU. For B6, the binding signal was 0.12 KA relative to UGCAUGU. B7 was tested, and the binding signal was 0.184 KA relative to UGCAUGU. B8 was tested, and the binding signal was 0.429 KA relative to UGCAUGU. With B9 the binding signal was 0.207 KA relative to UGCAUGU. For B10, the binding signal was 0.0902 KA relative to UGCAUGU. B11 was tested, and the binding signal was 0.117 KA relative to UGCAUGU. For B12, the binding signal was 0.178 KA relative to UGCAUGU. B13 was tested, and the binding signal was 0.16 KA relative to UGCAUGU. For B14, the binding signal was 0.0994 KA relative to UGCAUGU. For B15, the binding signal was 0.871 KA relative to UGCAUGU. In the case of B16, the binding signal is reported as 0.124 KA relative to UGCAUGU. For B17, the binding signal was 0.771 KA relative to UGCAUGU. For B18, the binding signal was 0.219 KA relative to UGCAUGU. In the case of B19, the binding signal is reported as 0.624 KA relative to UGCAUGU. For B20, the binding signal was 0.603 KA relative to UGCAUGU. B21 was tested, and the binding signal was 0.134 KA relative to UGCAUGU. With B22 the binding signal was 0.2 KA relative to UGCAUGU. For B23, the binding signal was 0.1 KA relative to UGCAUGU. With B24 the binding signal was 0.0985 KA relative to UGCAUGU. B25 was tested, and the binding signal was 0.115 KA relative to UGCAUGU. For B26, the binding signal was 0.132 KA relative to UGCAUGU. With B27 the binding signal was 0.115 KA relative to UGCAUGU. For B28, the binding signal was 0.798 KA relative to UGCAUGU. B29 was tested, and the binding signal was 0.551 KA relative to UGCAUGU. For B30, the binding signal was 0.113 KA relative to UGCAUGU. For B31, the binding signal was 0.144 KA relative to UGCAUGU.
